# According to PubChem BioAssay (Tox21):
# Several values for one entry are separate records, joined by “and”; a condition that tells them apart may be missing. Equal values may be shown once. Results filed as inconclusive are left out. Entries that show only a call come without a potency. Some structures have more than one record in an assay (separate samples or runs), and their calls can disagree. Activity calls are given as the source filed them. Calls come from the whole dose curve; as a rule, active = well fitted cell-killing curve with a large enough effect in the repeat runs; inconclusive = weak or mixed curves, or effect the other way; inactive = flat fitted curve, though single readings scatter.
# Test: Human pregnane X receptor (PXR) small molecule agonists, qHTS cell viability counter screen (AID 1346977); note: nearly all actives have a fitted effect of over 50% in size
# Conditions: PXR-Luc HepG2 viability, CellTiter-Fluor, 24 h; series mostly up to 92.4 µM
# Description: U.S. Tox21 Program National Center for Advancing Translational Sciences [NCATS] NIH Chemical Genomics Center [NCGC] U.S. Environmental Protection Agency [EPA] National Institutes of Environmental Health Sciences [NIEHS] National Toxicology Program [NTP] U.S. Food and Drug Administration [FDA] Tox21 Assay Overview: The human pregnane X receptor (hPXR) regulates the expression of several drug metabolizing enzymes and induction of these proteins is a major mechanism for developing drug resistance in cancer. One such key enzyme catalyzing the drug metabolism is cytochrome P450 3A4 (CYP3A4). Changes in CYP3A4 expression affect drug metabolism, thereby reducing the therapeutic efficacy and altering toxicological response to a drug and which finally causes adverse drug interaction. To screen Tox21 libraries for compounds that activate hPXR-mediated CYP3A4 gene expression, PXR-Luc HepG2 cells were used. Also cytotoxicity of the compounds was tested in parallel by measuring the cell viability using CellTiter-Fluor assay system in the same wells.
# Tox21 Assay Protocol Summary: PXR-Luc HepG2 cells were dispensed at 2,000 per well in 5uL of assay medium containing 5% charcoal-stripped FBS into white solid bottom 1536-well plates (Corning Life Sciences, Corning, NY) using a Multidrop Combi (Thermo Scientific, Waltham, MA) dispenser. The assay plates were incubated at 37 C and 5% CO2 for 5hr, and then 23nL of compounds dissolved in DMSO and positive control were transferred using a Pintool station (Wako, San Diego, CA). The assay plates were incubated at 37C and 5% CO2 for 24hr. For cytotoxicity read, after 23hr incubation at 37C, 1uL CellTiter-Fluor reagent (Promega Corporation, Madison, WI) was added to each well of the assay plates using Flying Reagent Dispenser (FRD, Aurora Discovery, San Diego, CA). After 1hr incubation at 37C and 5% CO2, the fluorescence signal was quantified using a ViewLux plate reader (PerkinElmer, Shelton, CT).
# Potency is the fitted concentration of half-maximal effect.
row,SMILES,Potency
1,O=Cc1ccco1,inactive
2,CC(O)CCO (stereo not given),inactive
3,c1ccc(N=Nc2ccccc2)cc1,inactive
4,C=C(C)C(=O)OCC1CO1 (stereo not given),inactive
5,CC1(C)C(C=C(Cl)Cl)C1C(=O)OC(C#N)c1cccc(Oc2ccccc2)c1 (stereo not given),inactive
6,C=C(C)[C@H]1Cc2c(ccc3c2O[C@@H]2COc4cc(OC)c(OC)cc4[C@@H]2C3=O)O1,112 nM (active) and 2.17 µM (active) and 298 nM (active)
7,CN(C)C(=O)Nc1ccc(Cl)cc1,inactive
8,Oc1ccc(-c2ccccc2)cc1,inactive
9,C=CCc1ccc2c(c1)OCO2,inactive
10,NNC(N)=S,inactive and 30.6 µM (active)
11,CCOC(=O)C(C)OC(=O)c1cc(Oc2ccc(C(F)(F)F)cc2Cl)ccc1[N+](=O)[O-] (stereo not given),inactive
12,CCOC(=S)S,inactive
13,CCCCCc1cc(O)cc(O)c1,inactive
14,Nc1c(Cl)cc([N+](=O)[O-])cc1Cl,inactive
15,O=C(CCl)c1ccccc1,inactive
16,COP(=S)(OC)Oc1cc(Cl)c(Cl)cc1Cl,inactive
17,c1ccc(P(c2ccccc2)c2ccccc2)cc1,inactive
18,CCC(C)(c1ccc(O)cc1)c1ccc(O)cc1,inactive
19,N[C@@H](Cc1ccc(N(CCCl)CCCl)cc1)C(=O)O,inactive
20,Nc1cccnc1,inactive

row,SMILES,Potency
1,CCCCCCOC(=O)c1ccccc1C(=O)OCCCCCC,inactive
2,CCOP(=S)(OCC)O/N=C(\C#N)c1ccccc1,inactive
3,O=C(NC(=O)c1c(F)cccc1F)Nc1ccc(Cl)cc1,inactive
4,N#CCCCl,inactive
5,O=C(O)CC[N+](=O)[O-],inactive
6,COc1ccc(C=O)cc1,inactive
7,CC(C)=CC1C(C(=O)OCc2coc(Cc3ccccc3)c2)C1(C)C (stereo not given),inactive
8,CC(C)(OOC(C)(C)c1ccccc1)c1ccccc1,inactive
9,C#CCOS(=O)OC1CCCCC1Oc1ccc(C(C)(C)C)cc1 (stereo not given),7.08 µM (active) and 7.7 µM (active)
10,C1=Cc2cccc3cccc1c23,inactive
11,CCN(CC)N=O,inactive
12,CC(C)(c1cc(Cl)c(O)c(Cl)c1)c1cc(Cl)c(O)c(Cl)c1,inactive
13,CC(C)NC(C)C,inactive
14,O=c1oc2ccccc2c(O)c1C(CC(O)c1ccc(-c2ccc(Br)cc2)cc1)c1ccccc1 (stereo not given),inactive
15,Nc1ccc(Cl)cc1N,inactive
16,O=[N+]([O-])c1ccc(O)c([N+](=O)[O-])c1,24.4 µM (active) and 54.5 µM (active)
17,O=C(Nc1ccc(Br)cc1)c1cc(Br)cc(Br)c1O,6.31 µM (active) and 8.63 µM (active) and 10.6 µM (active)
18,NCc1cccnc1,inactive
19,Nc1ccc(-c2ccc(N)c(N)c2)cc1N,inactive
20,CCOc1cc(C=O)ccc1O,inactive
